Measurements from publication PMC5540273 (PLoS ONE, 2017).

system: PDGFRB; details: concentration: 1 μM, replicates: in singlicate; n = 1
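Further: KINOMEscan kinase panel screen.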

Row | Structure (SMILES) | %Inh [%]
1 | CCn1c(-c2ccoc2)nc2cnccc21 [SB-733887] | 9
2 | CCS(=O)c1ccc(-c2coc3ccc(-c4nnc(C)o4)cc23)cc1 (stereo not shown) | 0
3 | Nc1ncnc2c1ncn2-c1ccc(Cl)cc1 [AH2635] | 86
4 | O=c1cc(N2CCOCC2)nc2n(Cc3ccc(F)c(Cl)c3)ccn12 [GSK2297099] | 17
5 | COc1ccc(CNC(=O)NC2CCN(c3ccnc(Nc4ccc(F)cc4)n3)C2)cc1 (stereo not shown) [GSK1379706] | 43
6 | COc1cc(Nc2ccnc3ccc(C(F)(F)F)cc23)cc(OC)c1OC [GW577382] | 36
7 | O=C(Nc1n[nH]c2nc(-c3ccccc3)c(Br)cc12)C1CC1 [SB-708998] | 93.7
8 | Nc1n[nH]c2nnc(-c3ccccc3)c(-c3ccccc3)c12 [GW554060] | 2
9 | CCc1nc(-c2cccc(C)c2)c(-c2ccncc2)s1 | 70
10 | O=C(NCCNc1ccnc(Nc2ccc(F)cc2)n1)Nc1ccc2c(c1)OCO2 [GSK1379882] | 53
11 | Fc1cccc(CSc2nnc(-c3ccc4c(c3)CCO4)o2)c1 | 0
12 | Cn1c(=O)c(F)c(Nc2ccc(I)cc2F)c2c(=O)n(OC[C@H](O)CO)cnc21 | 11
13 | COc1cc(Nc2nccc(N3CCC(NC(=O)C4COc5ccccc5O4)C3)n2)cc(OC)c1OC (stereo not shown) [GSK1379761] | 45
14 | CCC(=O)c1c(-c2ccccc2)c2cc(Cl)ccc2c(=O)n1Cc1cc(S(C)(=O)=O)n(CCC(C)(C)O)n1 | 0
15 | Nc1ncnc2c1ncn2-c1cccc(F)c1 [SKF-97560] | 58
16 | CCCNC(=O)Nc1ccc(Oc2ncnc3ccn(C)c23)cc1 | 46
17 | COc1ccc(Nc2nccc(N3CCC(NS(=O)(=O)c4ccc(NC(C)=O)cc4)C3)n2)cc1 (stereo not shown) [GSK1379729] | 15
18 | COc1cc2ncn(-c3cc(OCc4ccncc4Br)c(C(N)=O)s3)c2cc1OC [GW854278] | 58
19 | CN1C(=O)C(Nc2cc(Cl)c(O)c(Cl)c2)=C(c2ccc(Cl)cc2)C1=O [SB-404321] | 0

Row | Structure (SMILES) | %Inh [%]
20 | CCC(=O)c1c(-c2ccccc2)c2cc(Cl)ccc2c(=O)n1Cc1cc(S(C)(=O)=O)n(CC(F)F)n1 | 0
21 | O=C1NC(=O)C(c2ccccc2)=C1Nc1cccc(O)c1 [SB-390534] | 0
22 | Cc1cccc(-c2cc(-c3c[nH]nc3-c3ccccn3)ccn2)c1 [GW679395] | 61
23 | Nc1nc(N)c2nc(-c3ccccc3)[nH]c2n1 [SKF-12778] | 14
24 | COc1ccc(-n2cnc3c(N)ncnc32)cc1 [SKF-97236] | 95.1
25 | COc1cccc(-n2cnc3c(N)ncnc32)c1 [SKF-97416] | 4
26 | FC(F)(F)c1ccc(-c2ncn(CCCN3CCOCC3)c2-c2ccncc2)cc1 [SB-217780] | 32
27 | Cc1nnc(-c2ccc3ncn(-c4ccc(S(C)=O)cc4)c3c2)o1 (stereo not shown) | 30
28 | COC(=O)c1c(-c2ccccc2)c2cc(Br)ccc2c(=O)n1Cc1ccc(NC(=O)CCC(=O)O)cc1 | 57
29 | Cl.c1ccc(Cn2cnc3cc(Nc4ncnc5ccccc45)ccc32)cc1 [GW272142] | 6
30 | Cc1ccc(-c2ccc3c(ccc4sc5c(c43)NC[C@@H](C)N=C5N(C)C)n2)cn1 | 0
31 | CN1C(=O)C(Nc2ccccc2)=C(c2ccccc2)C1=O [SB-300079] | 24
32 | COc1cc2nccc(Nc3ccc(OCc4ccc(NC(C)=O)cc4)cc3)c2cc1OC.Cl [GW440135] | 99.6
33 | COc1cc2ncn(-c3cc(OCCCc4ccccc4)c(C(N)=O)s3)c2cc1OC [GSK205189] | 25
34 | Cc1nnc(-c2ccc(C)c(-c3ccc(C(=O)O)cc3)c2)o1 [GW608005] | 4
35 | O=C(Nc1n[nH]c2cc(-c3ccccc3F)ccc12)C1CC1 [SB-733371] | 46
36 | CCC(=O)c1c(-c2ccccc2)c2cc(Cl)ccc2c(=O)n1Cc1cc(C(=O)NC2CC2)n(C)n1 | 77
37 | CCC(=O)c1c(-c2ccccc2)c2cc(Cl)ccc2c(=O)n1Cc1ccc(C(=O)O)cc1 | 58
